From PubChem BioAssay (NCI)
This is part of a sample that, as a whole, favours compounds with a hit. Of some 83,000 tested, about 20% had one in any assay.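 Step 1: grow cells in 96-well plates. Step 2: add test compound at a single concentration. Step 3: incubate 48 h. Step 4: record percent growth.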 Values without a mark were called inactive. Active and inactive are the calls of the source. Rule for the calls: active = growth percent below 10; inactive = the rest.

Test system: HL-60(TB) leukemia
Assay: NCI-60 one-dose screen, 48 h (100 = growth as untreated, 0 = no growth, -100 = all killed)
Conditions: 10 µM unless noted

SMILES | growth
CCN1C(=O)N(CC)C2Nn3c(s/c(=C\c4ccc([N+](=O)[O-])cc4)c3=O)=NC21 (stereo unspecified) | 87%
NS(=O)(=O)c1ccc(N2N=C(c3ccc(-c4ccccc4)cc3)CC2c2ccc(Cl)cc2)cc1 (stereo unspecified) | 86.5%
COc1ccc(-c2nc(Nc3nc4ccccc4[nH]3)nc(N)c2C#N)cc1 | 97.8%
CCCC(O)Cn1ncc(C(=O)OCC)c1NC(=O)NCc1cccc(F)c1 (stereo unspecified) | 59.2%
Cc1ccc(NC(=O)c2sc3nc(C)c(C(O)c4ccccc4)cc3c2N)cc1 (stereo unspecified) | -47.5% (active)
CC1(C)C(N)=Nc2cc(OCCCCN3Cc4ccccc4C3)c(OCC3CC3)cc21 | 99.7%
O=S(=O)(NCCNc1nccc(-c2c(-c3ccc(F)cc3)nc3sccn23)n1)c1ccc2ccccc2c1 | 88.1%
COc1cnc2c(c1)C(=O)c1c-2n(CCCCl)c(=O)c2ccncc12 | 15.8%
CCCCNC(=O)NS(=O)(=O)c1ccc(N2N=C(c3ccc(C)cc3C)CC2c2ccc(N(C)C)cc2)cc1 (stereo unspecified) | 14.4%
C1=C(c2ccccc2)c2ccccc2C1 | 95.1%
Nc1c(C(=O)Nc2ccccc2)sc2nc3c(cc12)CN(Cc1ccccc1)CC3 | 83%
O=C(O)C1CCCCN1c1nc(Cl)nc(Cl)n1 (stereo unspecified) | 97.8%
COc1nc(=O)n(C2C=CC(=O)O2)cc1F (stereo unspecified) | 1.27% (active)
CN(C)c1ccc(/C=C/C(=O)c2cccc(Nc3nc(Nc4ccccc4)nc(Nc4ccccc4)n3)c2)cc1 | 99.9%
CCCc1cc(=O)oc2c3c(c4c(c12)OC(C)(C)C=C4)O[C@@H](C)[C@H](C)C3=O | 48.3%
COC(=O)CCc1c(/C=C2\N=C(c3ccc[nH]3)C=C2OC)[nH]c(C)c1C(=O)OCc1ccccc1 | -14.3% (active)
COCCOc1ccc(-c2nc3ccc(-c4nc5ccc(N6CCN(C)CC6)cc5[nH]4)cc3[nH]2)cc1 | 3.73% (active)
CCOC(=O)c1csc(NC(=O)COc2cccc(/C=C3\Oc4cc(OC)ccc4C3=O)c2)n1 | 61.3%

SMILES | growth
O=C(NC1CCCCC1)OCc1c(COC(=O)NC2CCCCC2)c(-c2ccc(Cl)c(Cl)c2)n2c1CCC2 | -35.6% (active)
O=C(CCNCc1ccccc1)c1ccccc1 | 104%
O=S(=O)(NCCNc1cc(-c2cn(-c3ccccc3)nc2-c2ccccc2)ccn1)c1ccc(F)cc1 | 69.9%
C#CCn1c(-c2cc(OC)c(OC)cc2Br)nc(-c2ccccc2)c1-c1ccccc1 | 24.5%
S=c1[nH]c2cc(Cl)ccc2s1 | 97.4%
O=[P@@]1(c2ccccc2)O[C@H](COCc2ccccc2)[C@@H](OCc2ccccc2)[C@H](OCc2ccccc2)[C@H]1O | 98.5%
CO[C@H]1C[C@@H]2CC[C@@H](C)[C@@](O)(O2)C(=O)C(=O)N2CCCC[C@H]2C(=O)O[C@H]([C@H](C)C[C@@H]2CC[C@@H](OC(=O)C(C)(CO)CO)[C@H](OC)C2)CC(=O)[C@H](C)/C=C(\C)[C@@H](O)[C@@H](OC)C(=O)[C@H](C)C[C@H](C)\C=C/C=C/C=C/1C | -11.9% (active)
COc1ccc(/C=C2\N=C(c3cccnc3)N(c3ccccc3)NC2=O)cc1 | 95%
NNC(=O)CNc1ccc2ccccc2c1 | 84.8%
O=C(O)c1ccc2cccnc2c1O | -20.5% (active)
C/C(=C(\c1ccc(OCCN2CCCCCC2)cc1)c1ccc(OC(=O)c2ccccc2)cc1)c1ccc(Cl)cc1 | 13.8%
Cc1cnc(N)nc1OCC(C)(C)CNC(=O)c1cccc(-c2ccc(S(=O)(=O)Nc3ccc4c(c3)N(C(=O)C3CC3)CCC4)cc2)c1 | 18.2%
C[n+]1c(/C=C\C=C\N2CCCCC2)sc2ccccc21 | -37.3% (active)
COc1cc(/C=N/NC(=O)c2cnn3c2NC(c2ccccc2)C3)cc(OC)c1OC (stereo unspecified) | 81.1%
Cc1cn(C2CCCCO2)c(=O)nc1NO (stereo unspecified) | 102%
Cc1ccc2c(c1)O/C(=C\c1ccc([N+](=O)[O-])o1)C2=O | 17.2%
CN(C)CC1C(=O)O[C@H]2[C@H]1CC/C(COC(=O)NCc1ccc(Cn3c(=O)sn(CCCI)c3=O)cc1)=C\CC[C@@]1(C)O[C@@H]21 (stereo partly specified) | -36.5% (active)
COc1nc(OC)nc(-c2cc(C(=O)c3ccc(Br)cc3)n3cc(C)cc(C)c23)n1 | 99%
